# From the supplement of paper PMC10105736
# Columns and labels:
# Assay in all cases: MAPPIT interaction score (arbitrary units); higher = stronger binary interaction signal, active = hit call of the paper;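 active = MAPPIT score above the 99th percentile of random reference set scores in the same batch; inactive = at or below it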
# [1] = molecular target: CG12963; details: MAPPIT configuration: N-N; pair source set: Curagen_high_conf
# [2] = molecular target: CG13494; details: MAPPIT configuration: N-C; pair source set: screen_3
# [3] = molecular target: CG13560; details: MAPPIT configuration: N-N; pair source set: Finley_Y2H
# [4] = molecular target: CG13069; details: pair source set: RRS
# [5] = molecular target: DCTN1-p150; details: MAPPIT configuration: N-N; pair source set: Lit-BM-16
# [6] = molecular target: ctp; details: pair source set: Lit-BM-16
# [7] = molecular target: CG13510; details: MAPPIT configuration: N-N; pair source set: Lit-BS-16
# [8] = molecular target: CG13476; details: MAPPIT configuration: N-N; pair source set: Lit-BS-16
# [9] = molecular target: CG9795; details: MAPPIT configuration: N-N; pair source set: Curagen_high_conf
# [10] = molecular target: CG13058; details: pair source set: RRS
# [11] = molecular target: CG13840; details: MAPPIT configuration: N-N; pair source set: Curagen_low_conf
# [12] = molecular target: CG5674; details: MAPPIT configuration: N-N; pair source set: screen_2
# [13] = molecular target: Klp98A; details: MAPPIT configuration: N-N; pair source set: screen_1
# [14] = molecular target: Rpn13; details: MAPPIT configuration: N-N; pair source set: screen_2
# [15] = molecular target: CG13843; details: MAPPIT configuration: N-C; pair source set: screen_3
# [16] = molecular target: Os-C; details: MAPPIT configuration: N-N; pair source set: RRS
# [17] = molecular target: CG1316; details: MAPPIT configuration: N-N; pair source set: Curagen_high_conf
# 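Note: HEK293T cells with Epo stimulation, STAT-responsive firefly luciferase reporter, fold induction versus unstimulated cells divided by the larger fold induction of two negative controls lacking either bait or prey.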
binder,measurement,setting,value
csw (protein) MSSRRWFHPTISGIEAEKLLQEQGFDGSFLARLSSSNPGAFTLSVRRGNEVTHIKIQNNGDFFDLYGGEKFATLPELVQYYMENGELKEKNGQAIELKQPLICAEPTTERWFHGNLSGKEAEKLILERGKNGSFLVRESQSKPGDFVLSVRTDDKVTHVMIRWQDKKYDVGGGESFGTLSELIDHYKRNPMVETCGTVVHLRQPFNATRITAAGINARVEQLVKGGFWEEFESLQQDSRDTFSRNEGYKQENRLKNRYRNILPYDHTRVKLLDVEHSVAGAEYINANYIRLPTDGDLYNMSSSSESLNSSVPSCPACTAAQTQRNCSNCQLQNKTCVQCAVKSAILPYSNCATCSRKSDSLSKHKRSESSASSSPSSGSGSGPGSSGTSGVSSVNGPGTPTNLTSGTAGCLVGLLKRHSNDSSGAVSISMAEREREREREMFKTYIATQGCLLTQQVNTVTDFWNMVWQENTRVIVMTTKEYERGKEKCARYWPDEGRSEQFGHARIQCVSENSTSDYTLREFLVSWRDQPARRIFHYHFQVWPDHGVPADPGCVLNFLQDVNTRQSHLAQAGEKPGPICVHCSAGIGRTGTFIVIDMILDQIVRNGLDTEIDIQRTIQMVRSQRSGLVQTEAQYKFVYYAVQHYIQTLIARKRAEEQSLQVGREYTNIKYTGEIGNDSQRSPLPPAISSISLVPSKTPLTPTSADLGTGMGLSMGVGMGVGNKHASKQQPPLPVVNCNNNNNGIGNSGCSNGGGSSTTSSSNGSSNGNINALLGGIGLGLGGNMRKSNFYSDSLKQQQQREEQAPAGAGKMQQPAPPLRPRPGILKLLTSPVIFQQNSKTFPKT,MAPPIT interaction score,[1],-0.144 (inactive)
CG5021 (protein) MASATVRNVPLLDDDTIPFGEEDEMRDPSRAGQKYTHPYVTFFHLFFRGAAILIYMFCGWFSDSFITSFVFVVLFLSADFWTVKNISGRLLVGLRWWNYVDDDGVSHWVFESKNSESYQSRVNKNEQRIFWLGLILCPVFWGLFFLFALFGLKFKWLLLVMIAIALNAANLYGYVKCNYGANKDLNSAATDFVKTQFFKNAVDIMTRPSGAPPPTNVRPTGVV,MAPPIT interaction score,[2],0.956 (inactive)
Treh (protein) MFKLPTISLLLVSWSCLVALSQAKTYSLPDLTTDYNNAIPVDEEEAQDPFASCKIYCEGNLLHTIQTAVPKLFADSKTFVDMKLNNSPDKTLEDFNAMMEAKNQTPSSEDLKQFVDKYFSAPGTELEKWTPTDWKENPSFLDLISDPDLKQWGVELNSIWKDLGRKMKDEVSKNPEYYSIIPVPNPVIVPGGRFIEFYYWDSYWIIRGLLYSQMFDTARGMIENFFSIVNRFGFIPNGGRVYYHGRSQPPLLTGMVKSYVDFTNDDKFAIDALDTLEHEFEFFVNNHNVTVKNHSLCVYRDSSSGPRPESYREDVETGEEFPTDEAKELHYSELKAGAESGMDFSSRWFISPTGTNDGNRSALSTTSIVPVDLNAYLYWNAKLIAEFHSKAGNTKKVTEYETKAEKLLLGIQEVLWNEEAGVWLDYDMINQKPRDYYTPTNLSPLWVKAFNISESEKISASVMAYIERNKLDSFPGGVPNTLSYTGEQWDAPNVWAPMQYILVEGLNNLNTPEAKNMSLKWATRWVKTNFAAFSKDRHMYEKYNADEFGVGGGGGEYEVQTGFGWSNGVIIEWLSKHGRDISIGSGCGCLAGEKRQ,MAPPIT interaction score,[3],-0.19 (inactive)
sw (protein) MDRKAELERKKAKLAALREEKDRRRREKEIKDMEEAAGRIGGGAGIDKDQRKDLDEMLSSLGVAPVSEVLSSLSSVNSMTSDNSNTQTPDASLQATVNGQSGGKKQPLNLSVYNVQATNIPPKETLVYTKQTQTTSTGGGNGDVLSCHSSPLSGYMEDWWRPRKAHATDYYDEYNLNPGLEWEDEFTDDEESSLQNLGNGFTSKLPPGYLTHGLPTVKDVAPAITPLEIKKETEVKKEVNELSEEQKQMIILSENFQRFVVRAGRVIERALSENVDIYTDYIGGGDSEEANDERSHARLSLNRVFYDERWSKNRCITSMDWSTHFPELVVGSYHNNEESPNEPDGVVMVWNTKFKKSTPEDVFHCQSAVMSTCFAKFNPNLILGGTYSGQIVLWDNRVQKRTPIQRTPLSAAAHTHPVYCLQMVGTQNAHNVISISSDGKLCSWSLDMLSQPQDTLELQQRQSKAIAITSMAFPANEINSLVMGSEDGYVYSASRHGLRSGVNEVYERHLGPITGISTHYNQLSPDFGHLFLTSSIDWTIKLWSLKDTKPLYSFEDNSDYVMDVAWSPVHPALFAAVDGSGRLDLWNLNQDTEVPTASIVVAGAPALNRVSWTPSGLHVCIGDEAGKLYVYDVAENLAQPSRDEWSRFNTHLSEIKMNQSDEV,MAPPIT interaction score,[4]; MAPPIT configuration: N-C,-0.364 (inactive)
same,MAPPIT interaction score,[4]; MAPPIT configuration: N-N,0.421 (inactive)
same,MAPPIT interaction score,[5],1.87 (inactive)
same,MAPPIT interaction score,[6]; MAPPIT configuration: N-C,1.37 (inactive)
same,MAPPIT interaction score,[6]; MAPPIT configuration: N-N,1.75 (inactive)
Grip75 (protein) MIHDLLLACRSHNPEQLGIKAFNETTVIDQFIHPCEREIFMDIIKIIKVYQEVEQFTHSSGRKSDTHGELPDSLHGYYLLNLAKGIEMALEEYYAEIGRLEKYCLGNERNSLSYVYNALYAKFPLLVFMRNLITEIHVLNLRGCVLLHNLHQQCEHGDIQLEKAIKIIMKPVKNAFFSSLAHWLLFGVIDDVHSEFFIKFTPTDAVDGSSFSKSATCSLLSAEKNPEDYIWQYEVNMSQLPGFFSIVLAEKVLFVGQTVLVFKMGRNVKVKNKTDPLAAKLAELDSDDIYQLWSGRESEFFKMVVDLSNEDTINVFRLEKVIIDIKNYVSARLSEIAVNEVDLERQMGLIKDFFLLGRGEFYLEFCSQMVGTMETYREERFKNVTRSFELAATVTGITDDLDKFSLICQRSTSEPDDTSDFNFLQGLSLKYEYEWPLNLLFSPTTIERYNNIFRFLLIIRTYQYEIQRVWAKQTWRAKSAKDVPPNNKIITLRNYLMFFLNNMQYYIQVDVLESQFGILMNVIKSRSDFEVIQRAHTVFLANVLSHCFLLNESETQLNVTGSQNRNPIYGTLLKLFGICEKFAHMTQTKDPSDDLEDEVDQLNESFGVQIASLIQLLVDVKSASCLGPLSQLLLRLDFNCWFSASHNTSA,MAPPIT interaction score,[7],0.427 (inactive)
Nin (protein) MEVSADPYEQKLYQMFRSCETQCGLLDEKSLLKLCSLLELRDQGSALIASLGGSHQLGVSFGQFKEALLNFLGSEFDGNTSSGFIERSLVITDEPLNNTYIESPPESSDREVSPKLVVGTKKYGRRSRPQQGIYELSVTDSDNTDEDQLQQQQNQRSLNGCDELGVQVQRSSSQSDLPGSRRLRSVHTSGSKLKRCASLPARRKMNSNTTGATTSPTAAAKLKQLSIQSQAQHSSSVESLDTVTPQQLETISVHSIMEAWELASIPNTRNLLHVLGFDEEEEVNLQQLTKALEEELRGIDGDHEQSNMLRALAALQATELGNYRLAYRQQHEENLKLRADNKAANQRVALLAVEVDERHASLEDNSKKQVQQLEQRHASMVREITLRMTNDRDHWTSMTGKLEAQLKSLEQEEIRLRTELELVRTENTELESEQQKAHIQITELLEQNIKLNQELAQTSSSIGGTPEHSPLRPRRHSEDKEEEMLQLMEKLAALQMENAQLRDKTDELTIEIESLNVELIRSKTKAKKQEKQEKQEDQESAATATKRRGDSPSKTHLTEESPRLGKQRKCTEGEQSDASNSGDWLALNSELQRSQSQDEELTSLRQRVAELEEELKAAKEGRSLTPESRSKELETSLEQMQRAYEDCEDYWQTKLSEERQLFEKERQIYEDEQHESDKKFTELMEKVREYEEQFSKDGRLSPIDERDMLEQQYSELEAEAAQLRSSSIQMLEEKAQEISSLQSEIEDLRQRLGESVEILTGACELTSESVAQLSAEAGKSPASSPISYLWLQSTIQEPAKSLADSKDEATASAIELLGGSPSHKTASRNNLTTSETSIFSTTPFESSQSGPSPTNSGNSNAYGANPGPAPISKPKRSQSPQQAAASEGEIADCETSSTASGKSFESNSKTSCLSHEKCSSPSALKEELKRLKFFELSLKEQIKDLSLQRDGLVMELQQLQEARPVLEKAYARTTHPTLQQRLNQLELRNRHLQNVIKQQQHYTESLMQQSWRQHQVELNDLHSRIETQGVLLADQTQRLQSADILVKDLYVENSHLTATVQRLEQQRARVNLIHQQQQQQRLVGGGLPGMP,MAPPIT interaction score,[8],0.125 (inactive)
same,MAPPIT interaction score,[9],4.19 (active)
Fdx2 (protein) MLVINSCRAASRLALRSLNLRSPIATRTFSTGLALKTKDVVNITFVRANGDKIKTSGKVGDSLLDVVVNNNVDLDGFGACEGTLTCSTCHLIFKTSDFEKLPDKPGDEELDMLDLAYELTDTSRLGCQITLSKDMEGLEVHVPSTINDARAA,MAPPIT interaction score,[10]; MAPPIT configuration: N-C,0.365 (inactive)
same,MAPPIT interaction score,[10]; MAPPIT configuration: N-N,0.0953 (inactive)
sina (protein) MSNKINPKRREPTAAAAGAGATGVATNTSTSTGSSSAGNTSSANTSSSSSSSLSSAGGGDAGMSADLTSLFECPVCFDYVLPPILQCSSGHLVCVSCRSKLTCCPTCRGPLANIRNLAMEKVASNVKFPCKHSGYGCTASLVYTEKTEHEETCECRPYLCPCPGASCKWQGPLDLVMQHLMMSHKSITTLQGEDIVFLATDINLPGAVDWVMMQSCFGHHFMLVLEKQEKYDGHQQFFAIVQLIGSRKEAENFVYRLELNGNRRRLTWEAMPRSIHEGVASAIHNSDCLVFDTSIAQLFADNGNLGINVTISLV,MAPPIT interaction score,[11],-0.135 (inactive)
same,MAPPIT interaction score,[12],-0.0161 (inactive)
same,MAPPIT interaction score,[13],0.0642 (inactive)
same,MAPPIT interaction score,[14],0.72 (inactive)
Dpit47 (protein) MKQMAAQKAWTDEERLELAAQLDAELDAFIDGLEKKRYEEGWPEDRWQEEMDKHPFFMKRAPQPGDDVHPMFEGLQKLKYDPEENTRDELALNYKEDGNFYMKHKKFRMAIYSFTEGIKTKTDNPDVLAVLYNNRSAAHFFIKNYRSSLSDAQRALFYKPDYTKARWRSAQCAYELERFDLCTQMCEELLEVDVDNEVAIALLHKNKMKKLEIERNQRKEAAEAKRRLTRFHRLRDAIEQRAIKFDDQKVGKKDVLSEELLYPKFLPLEDHPVHLDEDGSTLIWPAAFSYPEFLYSDFYQQLPETTTMRDCLATLLTEKLPYDKAHNYRLGNVHVYYENRKVGCVHKVDEEKQLAEIIAEKGFFVSGGALLFYVVHKDSRVEQEFINERRRPMVYS,MAPPIT interaction score,[15],3.75 (active)
same,MAPPIT interaction score,[16],1.52 (inactive)
poly (protein) MATSVLLACGLNEQKLPGFVHISEESNVDASFLISCVLGQRLRISNAGTLLVCLQHHYQHYFNAGMRLGYNTNIFQGKTLGVIDVLSDMAGEGLASKWLTNTEGQTLTDQLVEDIRAQVERNYASRNSYTVLIDNLSILFNLGASKLQVQQFCQDLAALGKEREKLTVITKLSNSDIYQLTDNNVAKLGQVRIQVLRLKSGVFREVDGKLLIERVLDEGNYACEETRKEVLYKVNDRNVKVFAPGEIGVKV,MAPPIT interaction score,[17],0.569 (inactive)
